Data taken from the supplement of paper PMC4166925.
± gives the standard deviation of the averaged measurements. Over roughly 33,000 sequences, “E-score (dimensionless, -0.5 to 0.5)” has its median near -0.046; the highest 2% begin near 0.36. Many of the other results were omitted from the sample, so the highest values are more common in it than they were.

What follows are sequences tested on T1, SpTbr T-box DNA-binding domain (GST fusion) (assay: PBM E-score of 8-mer (E-score (dimensionless, -0.5 to 0.5)); Tbr is Tbrain of the sea star Patiria miniata (Pm) or the sea urchin Strongylocentrotus purpuratus (Sp); higher = stronger binding preference). Conditions: the construct has about 5 more residues each side.
T1 sequence: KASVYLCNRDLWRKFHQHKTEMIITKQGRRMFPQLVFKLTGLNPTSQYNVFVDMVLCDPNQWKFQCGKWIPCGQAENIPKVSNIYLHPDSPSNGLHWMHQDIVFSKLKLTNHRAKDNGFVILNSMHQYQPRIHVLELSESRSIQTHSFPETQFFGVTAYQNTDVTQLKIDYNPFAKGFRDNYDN
Outline: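 Using the Universal PBM Analysis Suite, every ungapped 8-mer received an enrichment E-score averaged over duplicate arrays. Probe intensities came from double-stranded Universal Agilent oligonucleotide arrays incubated with 200 nM GST-fused Tbr T-box DNA-binding domain in PBS (pH 7.5). That protein was expressed in BL21 E. coli at 20 °C and purified by glutathione affinity chromatography.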

| Sequence | PBM E-score of 8-mer |
| --- | --- |
| ATAGGCTC | -0.167 ± 0.02 |
| CACTTAGG | 0.117 ± 0.04 |
| CGTATCTC | -0.174 ± 0.0059 |
| ACCTCACA | 0.41113 ± 4.2e-05 |
| AAGTGTTC | 0.226 ± 0.11 |
| CCATGGCG | -0.204 ± 0.015 |
| AGTCTGGG | -0.278 ± 0.029 |
| GTGCGAGA | 0.42 ± 0.0079 |
| GAGTGCGA | 0.411 ± 0.021 |
| GACACCAA | 0.327 ± 0.024 |
| CGCGAACA | 0.36 ± 0.019 |
| CTGCCAAC | 0.0901 ± 0.035 |
| AGTACCGG | -0.341 ± 0.03 |
| CAGGTGAC | 0.425 ± 0.013 |
| CAAAAAAA | -0.1537 ± 0.00074 |
| AATAGCAT | -0.0159 ± 0.004 |
| GATCACAC | 0.479 ± 0.01 |
| ACGGTTAT | 0.0286 ± 0.041 |
| GCAAACCC | -0.0464 ± 0.01 |
| CCTGACAG | 0.121 ± 0.0013 |
| AGACTGAT | -0.168 ± 0.062 |
| AAGCGCGG | 0.136 ± 0.063 |

| Sequence | PBM E-score of 8-mer |
| --- | --- |
| CACCTTCC | 0.401 ± 0.014 |
| ATGTCGCA | 0.231 ± 0.039 |
| AACTGTTA | 0.284 ± 0.03 |
| AAGAGGTG | 0.407 ± 0.0088 |
| AACTCTTG | -0.0545 ± 0.035 |
| AGACAGCG | -0.00288 ± 0.048 |
| ACTTGAGG | -0.00245 ± 0.078 |
| ACTCATAA | -0.0942 ± 0.0043 |
| AGGCGCTA | 0.41 ± 0.023 |
| ACTAGGTA | -0.0768 ± 0.014 |
| ATGTCTAG | -0.0188 ± 0.02 |
| AGTGTTAA | 0.436 ± 0.021 |
| AAAGGTGA | 0.316 ± 0.0022 |
| CGTATGCC | -0.271 ± 0.057 |
| TTGCCAAA | 0.0607 ± 0.12 |
| CGCGCGAG | 0.304 ± 0.036 |
| ACACTCAC | 0.366 ± 0.004 |
| ACTGCTGC | -0.0667 ± 0.011 |
| CCATGGAG | -0.231 ± 0.015 |
| TAGTGACA | 0.417 ± 0.011 |
| GCCACGAA | 0.00399 ± 0.009 |
| CACCCCTA | 0.212 ± 0.022 |

| Sequence | PBM E-score of 8-mer |
| --- | --- |
| CTTACTCC | -0.125 ± 0.049 |
| GGTGACCA | 0.075 ± 0.05 |
| ACACGTGG | 0.299 ± 0.02 |
| CCTAACAA | 0.161 ± 0.035 |
| ATATTAAT | -0.209 ± 0.078 |
| CTGGTGCC | 0.141 ± 0.076 |
| CGTGTGTC | 0.172 ± 0.058 |
| GTCGCAGA | -0.0708 ± 0.1 |
| AATTCACG | 0.345 ± 0.01 |
| CGGAAAAA | 0.019 ± 0.025 |
| CACCTGCA | 0.346 ± 0.0038 |
| GCCCCATA | -0.112 ± 0.064 |
| GTAGGTTA | -0.184 ± 0.0098 |
| ATCGACAA | 0.213 ± 0.0072 |
| ACTTGTGA | 0.412 ± 0.011 |
| GGTGCAAA | 0.3907 ± 0.0034 |
| AGCCTACC | -0.245 ± 0.012 |
| ACTGTTAT | 0.152 ± 0.032 |
| GAAAGTGA | 0.293 ± 0.039 |
| AGTAACAC | 0.3552 ± 0.0029 |
| AGGAGGTC | -0.269 ± 0.036 |
| GATATGCA | 0.00558 ± 0.032 |

| Sequence | PBM E-score of 8-mer |
| --- | --- |
| TACACGAA | -0.0857 ± 0.046 |
| CGCAGCAC | 0.0169 ± 0.017 |
| ATAACGCC | 0.28 ± 0.032 |
| CGCGACAC | 0.35396 ± 0.00035 |
| AGACTCGG | -0.23 ± 0.019 |
| GCCACAGC | 0.00288 ± 0.017 |
| CACCTAGC | 0.40555 ± 0.00015 |
| ACACTTTA | 0.324 ± 0.043 |
| AGTACTGA | -0.0534 ± 0.012 |
| ACCACCAT | 0.108 ± 0.082 |
| GCTACTAC | 0.013 ± 0.035 |
| AGCAACAC | 0.376 ± 0.026 |
| CAGTGCGA | 0.386 ± 0.0039 |
| AGCAAAGC | -0.0455 ± 0.048 |
| AGGAGAGG | -0.247 ± 0.019 |
| CACGCCTC | 0.395 ± 0.032 |
| ATGCTCAC | 0.277 ± 0.023 |
| CCGGGATC | -0.0846 ± 0.051 |
| GCTAACAA | 0.293 ± 0.03 |
| AAGGGAGA | -0.13 ± 0.033 |
